The results in this text go back to PubChem BioAssay AID2435 (The Scripps Research Institute Molecular Screening Center, 2010).

In all, about 320,000 compounds went through this assay and about 1,000 (0.31%) were called active. The entries come from a sample that favours actives as a whole. Values without a mark were called inactive.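 Rule for the calls: active = activation above the mean of all tested compounds plus 3 SD, cutoff set per screening run (cut at about 20% in these data); inactive = the rest.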

The target of this assay is Oxytocin receptor (Homo sapiens) (UniProt P30559). As to the kind of experiment: oxytocin receptor activation by calcium flux – fluorescence, CHO-OTR cells, Fluo-8 calcium, primary screen (AID 2435).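 Note: peak over basal fluorescence ratio from a 100 s FLIPR kinetic read.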 The settings on record: Fluo-8 calcium fluorescence, at 3 µM, hits give high values, normalized: DMSO 0%, oxytocin 100%. (Calcium assays in cells follow changes in intracellular calcium, usually with a dye or a luminescent sensor.)
Chain of Oxytocin receptor (Homo sapiens) (P30559 whole entry, looked up): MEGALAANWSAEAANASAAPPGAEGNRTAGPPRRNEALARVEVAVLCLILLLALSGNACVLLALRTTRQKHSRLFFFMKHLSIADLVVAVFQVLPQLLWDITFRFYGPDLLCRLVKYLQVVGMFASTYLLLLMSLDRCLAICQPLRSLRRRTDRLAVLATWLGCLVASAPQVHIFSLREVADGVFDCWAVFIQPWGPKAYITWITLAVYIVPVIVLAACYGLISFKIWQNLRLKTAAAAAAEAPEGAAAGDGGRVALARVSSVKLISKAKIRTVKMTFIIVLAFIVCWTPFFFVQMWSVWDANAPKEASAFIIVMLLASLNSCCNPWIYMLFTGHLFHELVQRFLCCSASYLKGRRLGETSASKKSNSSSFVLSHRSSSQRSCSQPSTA
As for `CC1=CC2=NC(=O)/C(=C/c3coc4ccccc4c3=O)C(=N)N2O1`, the activation was 30.4% (active).
In the case of `CCc1ccc(C2N3CC4([N+](=O)[O-])CN2CC([N+](=O)[O-])(C3)C4(C)C)cc1` (configuration not stated) it was -1.26%; in that of `CNC(=O)c1csc(Cc2c(Cl)sc3ccc(Cl)cc23)n1`, -2.05%.
Then `CCC(C(=O)OCC(=O)Nc1ccc(C(=O)Nc2ccc(OC)cc2)cc1)c1ccccc1` (configuration not stated), with 5.16%.
Take `CCOC(=O)CN(C)S(=O)(=O)c1ccc(-c2cc(C(=O)OC)sc2C(F)(F)F)cc1`: the activation is 1.32%.
In the case of `O=C(Nc1ccc(-n2ccnc2P(=O)(O)c2ccccc2)cc1)c1ccccc1Br` it was -0.12%.
`CCOC(=O)N1CCN(C(=O)CSc2nc(=O)n3cccc(C)c3n2)CC1`: the activation is -0.13%.
In the case of `COC(=O)CN(c1nc(C)c(Cl)c(OC)n1)S(=O)(=O)c1ccc(C)cc1`, the activation is -1.64%.
`CC(=O)c1ccc(NC(=O)c2sc3nc4n(c(=O)c3c2C)CCCCC4)cc1`: the activation was 7.14%.
In the case of `CC1CN(S(=O)(=O)c2ccc(C(=O)NN3CCN(C)CC3)cc2)CC(C)O1` (configuration not stated), the activation was 0.04%.
Then `COC(=O)c1ccc(OCC(O)CN(CCO)CC(O)Cn2ccc3ccccc32)cc1` (configuration not stated), with 3.04%; and `O=C(C1CCCN1S(=O)(=O)c1ccc(Br)cc1)N1CCOCC1` (configuration not stated), with -0.61%; and `O=C(NCc1ccccc1)C(c1ccccc1)N(C(=O)c1csnn1)c1ccc(F)cc1` (configuration not stated), with 1.2%.
For `C=CCOc1cccc(C2C(C(=O)c3ccc(C)o3)=C(O)C(=O)N2CCCn2ccnc2)c1` (configuration not stated), the activation was -0.44%.
In the case of `CSc1nnc(SCc2nc3sc(C(=O)O)c(C)c3c(=O)[nH]2)s1`, the activation was 6.08%.
As for `CCc1c(C)sc(NC(=O)OC)c1C(=O)N1CCOCC1`, the activation was -0.45%.
For the molecule `OCCN(Cc1ccccc1)Cc1ccc(Cl)cc1`, the activation was -0.86%.
Consider `Cc1ccc(OCC(=O)NCCCNC(=O)c2ccco2)cc1C`, for which the activation is 0.98%.
In the case of `COc1cc(NC(=O)CSC(=S)N2CCCC2)c(OC)cc1Cl` it was -1.55%; in that of `Cc1cc(C(=O)NC2CCN(Cc3ccccc3)CC2)n[nH]1`, 0.51%; in that of `CCOc1ccc(C2=CC(c3ccccc3)n3ncnc3N2)cc1` (configuration not stated), -2.25%.
In the case of `Cc1cc(NC(=O)CCN2CCN(Cc3ccccc3)CC2)ccc1Br` it was 23.2% (active); in that of `CCCC(=O)NC(=S)Nc1ccc(CN2CCOCC2)cc1`, 1%.
For the molecule `CN(C(=O)CN(CCO)CC(=O)N(C)C(C)(C)Cc1ccccc1)C(C)(C)Cc1ccccc1`, the activation was 50.2% (active).
Turning to `CC(C)(c1ccccc1)c1ccc(OCCN)cc1`, the activation is 20.2% (active).
Turning to `Cc1ccccc1NC(=S)NC(=O)Cc1ccc(Cl)cc1`, the activation was 28% (active).
In the case of `COc1cc(OC)c(-n2c(C)cc(C=O)c2C)cc1Cl` it was -0.29%; in that of `CCN(CC)CCCNC(=O)CCc1ccccc1`, -0.47%; in that of `FC(F)(F)c1cc(-c2ccco2)nc(NCc2ccc(Cl)cc2)n1`, 0.65%.
Then `CN(C)c1ccc(C=C2C(=O)OC3(CCCC3)OC2=O)cc1`, with 3.44%; and `O=C(NCCC1CCCCN1S(=O)(=O)c1ccc(Cl)cc1)C(=O)NCc1ccco1` (configuration not stated), with -1.1%; and `CCOc1ccc(CCNC(=O)C2CCN(c3ccc(N4CCOCC4)nn3)CC2)cc1OCC`, with -0.01%.
Then `CN(C)CCCN(C(=O)c1ccc(S(=O)(=O)N2CCCCCC2)cc1)c1nc2ccc(Br)cc2s1`, with 20.8% (active).
On to `O=C(CCCN1C(=O)CCC1=O)Nc1ccc(Cl)c(C(F)(F)F)c1`, for which the activation was 6.54%.
Then `Cc1ccc(S(=O)(=O)N2CCN(C(=O)Cc3sc(C)nc3-c3ccc(F)cc3)CC2)c(C)c1`, with -2.3%; and `Cn1c(=O)c(=O)n(C)c2cc(S(=O)(=O)CCC(=O)N3CCCCC3)ccc21`, with -0.07%; and `O=C(CSc1ncnc2sccc12)N1CCN(C(=O)c2cccs2)CC1`, with 1.17%.
In the case of `COC(=O)c1ccc(COC(=O)C2CCN(S(=O)(=O)c3c(Cl)cccc3Cl)CC2)o1` it was 0.45%; in that of `CCn1cc(CCC(=O)NCc2ccc(F)cc2)c2ccccc21`, -1.14%; in that of `Fc1ccc(NC(=S)N2CCc3[nH]c4ccccc4c3C2)cc1`, 4.05%.
On to `CCOc1cc(/C=C(\C#N)c2nc(-c3cccs3)c(NC(C)=O)s2)ccc1O`, for which the activation is 23.4% (active).
Take `O=C(NNC(=S)NC(=O)c1cn(-c2ccccc2)nc1-c1ccccc1)c1ccncc1`: the activation was 21.2% (active).
Then `O=C(CCc1ccccc1)Nc1ncc([N+](=O)[O-])s1`, with 12.4%; and `Cc1cc(N)n2nc(-c3ccc(C(C)(C)C)cc3)cc2n1`, with -1.18%.
Take `CSc1ncccc1C(=O)Nc1cccc(S(=O)(=O)N2CCOCC2)c1`: the activation is 3.66%.
In the case of `CC(=O)c1ccc(NC(=S)NC(=O)CC(C)C)cc1` it was -2.1%; in that of `CCC(C(=O)Nc1ccc(C(C)C)cc1)c1ccccc1` (configuration not stated), 41.5% (active); in that of `COc1ccc(N2C(=O)c3cccc4cccc(c34)C2=O)nn1`, -0.24%.
With `CCNC(=S)NNC(=O)Cc1ccccc1`, the activation was 1.03%.
In the case of `CCOC(=O)/C=c1\s/c(=C\c2ccc(C#N)cc2)c(=O)n1CC(=O)Nc1cccc(C)c1C` it was 0.18%; in that of `Cc1onc(-c2c(Cl)cccc2Cl)c1C(=O)NNC(=O)c1c(-c2c(Cl)cccc2Cl)noc1C`, -1.38%.
On to `Cn1c2ccccc2c(=O)c2c(=O)n(Cc3ccco3)c(COc3ccccc3)nc21`, for which the activation was 1.8%.
In the case of `CN(CC(=O)NCc1ccc(Cl)cc1)S(=O)(=O)c1cccs1` it was 0.76%; in that of `Cc1cc(F)ccc1N1CCC(N2CCN(C)C(CCO)C2)CC1` (configuration not stated), 0.09%; in that of `COC(=O)c1sc(-c2ccc(C(C)(C)C)cc2)cc1NC(=O)/C=C/C(=O)O`, 21.9% (active).
As for `CCOC(=O)Cn1c(=O)oc2cc(S(=O)(=O)N(C)Cc3ccco3)ccc21`, the activation is 1.29%.
Regarding `Cc1nn(C)cc1N1C(=O)c2cccc3c(N)ccc(c23)C1=O`, the activation is 70.2% (active).
Then `Cc1ccc(-c2nn(-c3ccccc3)cc2C(=O)NC2CCC(O)CC2)cc1` (configuration not stated), with 0.66%; and `COc1ccc(NC(=O)Cn2nnc(C(=O)NCCc3ccc(OC)c(OC)c3)c2N)cc1`, with -0.34%.
As for `Cc1ccc(C(=O)Cc2nnc(C)s2)cc1`, the activation is -0.26%.
Then `CN1C(=O)c2cccc3c(N)ccc(c23)C1=O`, with 84.9% (active); and `COc1cccc2cc(S(=O)(=O)c3ccc(C)cc3)/c(=N/NS(=O)(=O)c3ccc(C)cc3)oc12`, with -0.02%.
Then `CCCN(CC(=O)Nc1ccccc1OC)C(=O)CCC(=O)c1ccc(F)cc1`, with -2.01%; and `O=C(NCc1cccnc1)C12CC3CC(CC(C3)C1)C2`, with -0.43%.
Take `CCOc1ccc(Cn2nnc(C(=O)Nc3ccc(OC)cc3OC)c2N)cc1`: the activation is 25.1% (active).
In the case of `O=C(CSc1nc2[nH]ncc2c(=O)[nH]1)Nc1ccc(F)cc1` it was 0.71%; in that of `COC(=O)c1nn(-c2cccc(Cl)c2)ccc1=O`, 0.3%; in that of `CCCCc1nc(NCCN)c(C#N)c2c1CSC(C)(C)C2`, 7.89%.
In the case of `COc1ccc(C(C#N)N2N=C(C)CC2(C)C)cc1` (configuration not stated) it was 0.73%.
As to `CC(=O)Nc1ccc(S(=O)(=O)N(C)c2ccc(OCC(=O)OCC(=O)N3CCCCC3)cc2)cc1`, the activation is 0.24%.
`C=CCN1C(=NC(=O)COc2ccccc2)SC2CS(=O)(=O)CC21` (configuration not stated): the activation was 1.7%.
Then `CN(C)CCN(C(=O)C1=COCCO1)c1nc2ccc(Cl)cc2s1`, with 1.72%; and `COc1cc(C(F)(F)F)c(C(=O)N(C)c2ccc(Cl)cc2)cn1`, with -1.66%; and `Cc1cc(S(=O)(=O)c2cc3ccc(O)c(C)c3oc2=O)ccc1F`, with 20.6% (active).
In the case of `CC1(C)CC[C@]2(C(=O)O)CC[C@]3(C)C(=CCC4[C@@]5(C)CC[C@H](O)C(C)(C)C5[C@H](O)C[C@]43C)[C@@H]2C1` (some centres not stated) it was 2.18%; in that of `Cc1ccc(C(=O)NC(=S)Nc2ccccc2C)cc1`, -1.72%; in that of `O=C(Nc1ccc(O)cc1)c1ccc(NC(=O)c2ccco2)cc1`, 1.38%.
Turning to `Cc1cccn2c(=O)c(/C=C(\C#N)C(N)=O)c(N3CCCCCC3)nc12`, the activation is -2.52%.
On to `N#CCCN(C(=O)COC(=O)c1ccc2c(c1)OCCO2)c1ccccc1`, for which the activation was 1.54%.
As for `CN(C)S(=O)(=O)c1ccc(Oc2ccc(S(=O)(=O)N(C)C)cc2)cc1`, the activation was 23.4% (active).
With `Cc1ccc(S(=O)(=O)N(C)C)cc1NC(=O)C1Cc2ccccc2CN1C(=O)c1ccco1` (configuration not stated), the activation was -0.61%.
In the case of `COc1ccc(C(=O)NNC(=O)c2cc(C)[nH]n2)cc1`, the activation is -1.68%.
With `CC(C)(C)NCC(O)COc1cccc2[nH]c(=O)[nH]c12` (configuration not stated), the activation is -0.01%.
On to `CC(Oc1cccc(Cl)c1)C(=O)Nc1ccc(S(=O)(=O)Nc2ncccn2)cc1` (configuration not stated), for which the activation was 1.17%.
Regarding `O=C(NC(Nc1nc2ccc([N+](=O)[O-])cc2s1)(C(F)(F)F)C(F)(F)F)c1ccccc1`, the activation is 20% (active).
For the molecule `COc1cccc(CNCCc2c[nH]c3ccccc23)c1OCc1ccccc1F`, the activation is 23.9% (active).
As to `CCOC(=O)CC1C(=O)NCCN1c1nc2c(C)cccn2c(=O)c1/C=C1\SC(=S)N(C(C)CC)C1=O` (configuration not stated), the activation is 23.3% (active).
On to `Cc1nc(C(=O)NCc2ccccc2)sc1C1(C)CC(c2cccnc2)=NO1` (configuration not stated), for which the activation was 21.7% (active).
Consider `CC1CCCN(CCCNC(=O)CN2C(=O)COc3ccc(S(=O)(=O)N4CCOCC4)cc32)C1` (configuration not stated), for which the activation was 0.7%.
Then `CCOc1ccc(S(=O)(=O)Nc2ccc(S(=O)(=O)Nc3cc(OC)ccc3OC)cc2)cc1`, with 5.31%; and `NC(=O)C1=C[C@@H](c2csc3ccccc23)C[C@@H](OCc2ccc(CO)cc2)O1`, with 5%; and `COc1cc(OC)c2ccc(=O)oc2c1C(CCN1CCN(c2ccccc2)CC1)c1ccc2c(c1)OCO2` (configuration not stated), with -1.49%.
